Screen size: about 5,500 compounds; about 2,000 (36%) were called active. Inconclusive results (about 18%) are left out. Rule as the data show it: active = normalized growth mostly below about 0.91 (no sharp cut-off); inconclusive = no clear call, values can overlap the other calls; inactive = mostly above about 0.92. The list shows a part of the results.
Experiment: chemical genetic growth profiling, strain panel (AID 1159580);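 also: tested at 20 µM; growth read once vehicle control cultures reached saturation at 30 °C; 1 = growth at the plate median or of vehicle wells; lower values mean less growth of the strain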
Settings: growth OD

Measured: normalized growth

N=C(N)N
inactive: S. cerevisiae deletion strains, locus YJR075W, strain HOC1, hits give low values 0.988 | S. cerevisiae deletion strains, locus YKL009W, strain mrt4, hits give low values 0.997 | S. cerevisiae deletion strains, locus YKL068W, hits give low values 0.982 | S. cerevisiae deletion strains, locus YKL085W, strain MDH1 (second series), hits give low values 0.97 | S. cerevisiae deletion strains, locus YKL085W, strain MDH1, hits give low values 0.97 | S. cerevisiae deletion strains, locus YKL160W, strain elf1, hits give low values 1 | S. cerevisiae deletion strains, locus YKL190W, strain CNB1, hits give low values 0.993 | S. cerevisiae deletion strains, locus YKR001C, strain vps1, hits give low values 0.996 | S. cerevisiae deletion strains, locus YKR026C, strain gcn3, hits give low values 0.999 | S. cerevisiae deletion strains, locus YKR091W, strain srl3, hits give low values 1 | S. cerevisiae deletion strains, locus YLL001W, strain dnm1, hits give low values 0.993 | S. cerevisiae deletion strains, locus YLL026W, hits give low values 0.994 | S. cerevisiae deletion strains, locus YLL041C, strain sdh2, hits give low values 1 | S. cerevisiae deletion strains, locus YLR027C, strain aat2, hits give low values 1.01 | S. cerevisiae deletion strains, locus YLR039C, strain RIC1, hits give low values 1.01 | S. cerevisiae deletion strains, locus YLR058C, strain SHM2, hits give low values 0.999 | S. cerevisiae deletion strains, locus YLR102C, strain apc9, hits give low values 0.986 | S. cerevisiae deletion strains, locus YLR113W, strain HOG1, hits give low values 0.996 | S. cerevisiae deletion strains, locus YLR221C, strain rsa3, hits give low values 0.982 | S. cerevisiae deletion strains, locus YLR258W, strain gsy2, hits give low values 0.996 | S. cerevisiae deletion strains, locus YLR262C, strain YPT6 (second series), hits give low values 0.991 | S. cerevisiae deletion strains, locus YLR262C, strain YPT6, hits give low values 1.01 | S. cerevisiae deletion strains, locus YLR268W, strain sec22, hits give low values 0.937 | S. cerevisiae deletion strains, locus YLR320W, strain mms22, hits give low values 0.983 | S. cerevisiae deletion strains, locus YLR330W, strain CHS5, hits give low values 0.991 | S. cerevisiae deletion strains, locus YLR342W, strain FKS1 (second series), hits give low values 1.13 | S. cerevisiae deletion strains, locus YLR342W, strain FKS1, hits give low values 0.993 | S. cerevisiae deletion strains, locus YLR357W, strain rsc2, hits give low values 0.977 | S. cerevisiae deletion strains, locus YLR370C, strain arc18, hits give low values 1.01 | S. cerevisiae deletion strains, locus YLR371W, strain rom2, hits give low values 0.961 | S. cerevisiae deletion strains, locus YLR384C, strain iki3, hits give low values 0.985 | S. cerevisiae deletion strains, locus YLR418C, strain cdc73, hits give low values 1.02 | S. cerevisiae deletion strains, locus YML016C, strain PPZ1, hits give low values 1 | S. cerevisiae deletion strains, locus YML032C, strain rad52, hits give low values 0.96 | S. cerevisiae deletion strains, locus YML120C, strain ndi1, hits give low values 1.02 | S. cerevisiae deletion strains, locus YML124C, strain tub3, hits give low values 0.991 | S. cerevisiae deletion strains, locus YMR058W, strain fet3, hits give low values 1 | S. cerevisiae deletion strains, locus YMR078C, strain ctf18, hits give low values 0.967 | S. cerevisiae deletion strains, locus YMR125W, strain sto1, hits give low values 0.996 | S. cerevisiae deletion strains, locus YMR129W, hits give low values 0.992 | S. cerevisiae deletion strains, locus YMR205C, strain PFK2, hits give low values 1.01 | S. cerevisiae deletion strains, locus YMR223W, strain ubp8, hits give low values 1.02 | S. cerevisiae deletion strains, locus YMR231W, strain pep5, hits give low values 0.994 | S. cerevisiae deletion strains, locus YMR263W, strain SAP30, hits give low values 0.992 | S. cerevisiae deletion strains, locus YMR307W, strain GAS1, hits give low values 1.14 | S. cerevisiae deletion strains, locus YNL067W, strain RPL9B, hits give low values 0.987 | S. cerevisiae deletion strains, locus YNL071W, strain lat1, hits give low values 1.01 | S. cerevisiae deletion strains, locus YNL128W, strain TEP1, hits give low values 0.995 | S. cerevisiae deletion strains, locus YNL153C, strain GIM3, hits give low values 1 | S. cerevisiae deletion strains, locus YNL183C, strain NPR1, hits give low values 0.949 | S. cerevisiae deletion strains, locus YNL209W, strain ssb2, hits give low values 1.02 | S. cerevisiae deletion strains, locus YNL233W, strain BNI4, hits give low values 0.994 | S. cerevisiae deletion strains, locus YNL248C, strain rpa49, hits give low values 0.92 | S. cerevisiae deletion strains, locus YNL250W, strain rad50, hits give low values 0.99 | S. cerevisiae deletion strains, locus YNL271C, strain bni1, hits give low values 0.993 | S. cerevisiae deletion strains, locus YNL298W, strain CLA4, hits give low values 0.999 | S. cerevisiae deletion strains, locus YNL307C, strain MCK1, hits give low values 0.991 | S. cerevisiae deletion strains, locus YNL322C, strain KRE1 (second series), hits give low values 0.997 | S. cerevisiae deletion strains, locus YNL322C, strain KRE1, hits give low values 0.993 | S. cerevisiae deletion strains, locus YNR049C, strain mso1, hits give low values 0.991 | S. cerevisiae deletion strains, locus YNR052C, strain pop2, hits give low values 0.971 | S. cerevisiae deletion strains, locus YOL006C, strain TOP1, hits give low values 0.979 | S. cerevisiae deletion strains, locus YOL012C, strain htz1 0.806 | S. cerevisiae deletion strains, locus YOL147C, strain pex11, hits give low values 0.976 | S. cerevisiae deletion strains, locus YOR001W, strain rrp6, hits give low values 0.949 | S. cerevisiae deletion strains, locus YOR061W, strain CKA2, hits give low values 0.991 | S. cerevisiae deletion strains, locus YOR069W, strain VPS5, hits give low values 0.999 | S. cerevisiae deletion strains, locus YOR070C, strain gyp1, hits give low values 0.979 | S. cerevisiae deletion strains, locus YOR080W, strain dia2, hits give low values 0.979 | S. cerevisiae deletion strains, locus YOR083W, strain WHI5, hits give low values 1.01 | S. cerevisiae deletion strains, locus YOR106W, strain vam3, hits give low values 1.01 | S. cerevisiae deletion strains, locus YOR136W, strain idh2, hits give low values 0.986 | S. cerevisiae deletion strains, locus YOR144C, strain elg1, hits give low values 0.977 | S. cerevisiae deletion strains, locus YOR184W, strain ser1, hits give low values 0.974 | S. cerevisiae deletion strains, locus YOR231W, strain MKK1, hits give low values 1.02 | S. cerevisiae deletion strains, locus YOR265W, strain rbl2, hits give low values 0.998 | S. cerevisiae deletion strains, locus YOR270C, strain vph1, hits give low values 0.969 | S. cerevisiae deletion strains, locus YOR290C, strain snf2, hits give low values 0.975 | S. cerevisiae deletion strains, locus YOR316C, strain cot1, hits give low values 0.965 | S. cerevisiae deletion strains, locus YPL051W, strain arl3, hits give low values 0.983 | S. cerevisiae deletion strains, locus YPL055C, strain LGE1, hits give low values 1.01 | S. cerevisiae deletion strains, locus YPL078C, strain atp4, hits give low values 1.01 | S. cerevisiae deletion strains, locus YPL106C, strain sse1, hits give low values 1.01 | S. cerevisiae deletion strains, locus YPL240C, strain hsp82, hits give low values 0.999 | S. cerevisiae deletion strains, locus YPL241C, strain CIN2, hits give low values 0.998 | S. cerevisiae deletion strains, locus YPL256C, strain CLN2, hits give low values 1.07 | S. cerevisiae deletion strains, locus YPR119W, strain clb2, hits give low values 0.974 | S. cerevisiae deletion strains, locus YPR141C, strain kar3, hits give low values 0.982 | S. cerevisiae deletion strains, locus YPR163C, strain tif3, hits give low values 0.976 | S. cerevisiae deletion strains, locus YPR167C, strain met16, hits give low values 0.971 | S. cerevisiae deletion strains, strain wtn01, hits give low values 0.981 | S. cerevisiae strains, strain wild type, hits give low values 1
